# Experimental data: the supplement of paper PMC4954754
# ± gives the uncertainty stated by the source.
# Legend:
# HEK293T-Rex XBP1-RLuc = test: XBP1-RLuc splicing reporter activation, triplicate, relative to 500 nM thapsigargin (% of thapsigargin); higher = stronger IRE1/XBP1s reporter activation; conditions: 6.8 µM; 18 h; screen: confirmation
# Procedure: (§1)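 HEK293T-Rex cells stably expressing the ERSE-firefly luciferase (BiP promoter, ATF6-preferring) or XBP1-splicing Renilla luciferase (IRE1/XBP1s) reporter, 1536-well plates, compound at 6.8 µM for 18 hr at 37 °C; luminescence read […] and expressed as % activation = 100*(compound - median DMSO)/(median 500 nM thapsigargin - median DMSO). Primary screen was single-pass; confirmation screen in triplicate (mean ± SD).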
# HEK293T-Rex ERSE-FLuc = test: ERSE-FLuc reporter activation, triplicate confirmation, relative to 500 nM thapsigargin (% of thapsigargin); higher = stronger ATF6/ERSE reporter activation; conditions: 6.8 µM; 18 h; screen: confirmation
# Procedure: as §1
SMILES,XBP1-RLuc splicing reporter activation (HEK293T-Rex XBP1-RLuc),ERSE-FLuc reporter activation (HEK293T-Rex ERSE-FLuc)
Cc1ccc(NC(=S)NC(=O)C(=O)Nc2ccccc2)cc1,58.6 ± 3.3,139 ± 11
COc1ccc2oc(=Nc3cc(F)ccc3F)c(C(N)=O)cc2c1,4.22 ± 1,25.3 ± 4.6
OCCNc1nc(Nc2ccc(Cl)cc2)nc2ccccc12,32.6 ± 2.5,67.9 ± 10
COC(=O)c1ccc2c(COC(C)=O)c(OC(C)=O)ccc2c1COC(C)=O,24.5 ± 2.2,113 ± 10
N#Cc1c(NC(=O)/C=C/c2ccco2)sc2c1CCCC2,11.3 ± 1.3,29.4 ± 2.5
COc1ccc(/C=C/c2ccc3cccc(OC(C)=O)c3n2)cc1OC(C)=O,6.25 ± 0.81,39.7 ± 5.5
CC(Oc1ccc(Cl)cc1Cl)C(=O)NNC(=O)c1ccc(O)c(O)c1 (stereo unspecified),15.4 ± 1.8,28.5 ± 5.5
Cc1ccc(/C=C(\C#N)C(=O)Nc2cccc(Cl)c2)o1,0.278 ± 1.4,26.2 ± 10
O=C(Nc1ccccc1O)c1cc2ccccc2o1,7.88 ± 0.66,33 ± 7.3
Cc1ccccc1NC(=O)c1sc2nc(N)c(C#N)c(-c3ccc(C(C)C)cc3)c2c1N,15.4 ± 2.4,36.7 ± 3.3
Nc1cn(-c2ccccc2)nc1-c1cccs1,50.6 ± 2.8,28.6 ± 6.5
CC(C)c1ccc(NC(=O)/C=C/c2ccco2)cc1,4 ± 0.68,26.6 ± 5.9
Nc1ccccc1NC(=O)c1ccc(Cl)cc1,10 ± 0.7,33.6 ± 4.6
O=C1N/C(=C/c2ccc(O)cc2)C(=O)N1Cc1ccc(Br)cc1,33.3 ± 4.9,37.1 ± 3.6
O=c1[nH]c(/C=C2\C=Nc3ccccc32)c(O)n1-c1cccc(Cl)c1,47.9 ± 7.7,58.7 ± 9.3
Cc1cccc2c1[nH]c1nc(N/N=C\c3c[nH]c4ccccc34)nnc12,21.8 ± 1.6,60.4 ± 14
Cc1ccc(O)c(NC(=O)CCc2ccccc2)c1,17.5 ± 1.9,63.24 ± 0.61
COc1cccc(C(=O)/C=C/Nc2cc(C)ccc2O)c1,10.2 ± 0.47,116 ± 7.9
O=[N+]([O-])c1ccccc1N/N=C/c1ccc(O)c(O)c1,10.3 ± 1.3,43.3 ± 6.8
Cc1ccc2nc(/C(C#N)=C/c3ccc(O)cc3)[nH]c2c1,13.8 ± 1.6,30.3 ± 3
Cc1cnc(NC(=O)c2sc3nc4c(C)cccc4cc3c2N)s1,32.6 ± 0.95,28.6 ± 7.1
Cc1ccc(O)c(-c2cc(C(F)(F)C(F)F)no2)c1,13.8 ± 1.5,37.1 ± 3.1
COc1ccc2[nH]c3c(N4CCCCC4)ncnc3c2c1,4.28 ± 0.66,28.3 ± 2.6
COC(=O)c1ccc(C(=O)Nc2ccccc2N)cc1,9.29 ± 0.17,32.9 ± 4.2
CCOc1cc(/C=C2/NC(=O)N(c3cccc(Cl)c3)C2=O)ccc1O,22.9 ± 1.5,30.5 ± 9.3
CCCCNc1ncnc2c1cnn2-c1ccc(Cl)cc1,1.56 ± 1.6,30.3 ± 4.6

SMILES,XBP1-RLuc splicing reporter activation (HEK293T-Rex XBP1-RLuc),ERSE-FLuc reporter activation (HEK293T-Rex ERSE-FLuc)
CN(C)c1ccc(/C=C(/C#N)C(=O)Nc2ccc(O)cc2)cc1,22.2 ± 0.63,33.3 ± 5
O=C1c2cc(O)ccc2-c2ccc(O)cc21,17.8 ± 0.69,25.6 ± 6
COc1cccc(-c2cc(C(=O)Nc3cc(C)ccc3O)no2)c1,12.6 ± 4.8,43.9 ± 11
O=C(/C=C/c1ccco1)Nc1ccc(Br)cc1Cl,-0.469 ± 0.9,25.5 ± 1.6
O=C(Nc1ccc(Cl)cn1)c1ccc(Cl)cc1Cl,0.717 ± 0.56,27.1 ± 2.4
Cc1ccc(O)c(NC(=O)c2cc(C(C)C)on2)c1,12.7 ± 0.5,44.6 ± 1.3
C(=C\c1ccccc1)/C=N/Nc1nc2ccccc2[nH]1,5.21 ± 0.2,27.2 ± 3.8
Cc1ccc(O)c(N/C=C/C(=O)c2cccs2)c1,4.09 ± 1.2,62.1 ± 12
COc1cccc(/C=N\NC(=O)c2n[nH]c3c2CCC3)c1,2.25 ± 1,26.1 ± 2.5
COc1c(O)cc2oc(-c3ccc(O)c(O)c3)cc(=O)c2c1O,53.7 ± 3.8,133 ± 21
COc1cc2ccccc2cc1C(=O)N/N=C/c1cccs1,3.81 ± 0.66,25.7 ± 4.6
CC(=O)Oc1cc(N2CCOCC2)c(OC(C)=O)c2c1C(=O)c1ccccc1C2=O,8.79 ± 2,45 ± 8
CN(C)c1ccc(/C=C/C(=O)NC(=O)c2ccccc2OC(=O)c2ccccc2)cc1,0.481 ± 0.46,26.9 ± 8.8
CNC(=O)c1ccccc1Nc1cc(NC(=O)Cc2ccc(F)c(F)c2)ncc1C(F)(F)F,91.3 ± 2.1,54.6 ± 9
O=C(N/N=C/c1ccc(Cl)cc1Cl)c1ccc(O)c(O)c1,10.6 ± 0.64,25.8 ± 6.1
Oc1ccc(/C=N/Nc2cccc3cccnc23)cc1O,17.3 ± 2.3,33.1 ± 4.8
O=C(N/N=C\C(Br)=C\c1ccccc1)c1n[nH]c2c1CCCC2,7.86 ± 1.6,35 ± 4.1
C=CCNC(=O)c1cc(-c2cccs2)on1,7.78 ± 0.96,72.1 ± 6
C=CCn1c(N2CCC(C(=O)NCCc3ccc(O)c(O)c3)CC2)nc2ccccc21,33.9 ± 2,28.9 ± 6.2
Cc1ccc(O)c(NC(=O)CSc2n[nH]c(C)c2[N+](=O)[O-])c1,16.6 ± 2.4,52.5 ± 14
CC(=O)Nc1ccc2nc(-c3ccc(OC(C)=O)cc3)sc2c1,21.7 ± 1,25.9 ± 3.6
COc1cn(-c2ccc(F)cc2)nc1C(=O)Nc1ccccc1SC,15.5 ± 1.8,62.7 ± 4.5
O=C(N/N=C/c1ccc(Cl)cc1)c1n[nH]c2c1CCCC2,3.79 ± 8.1,42 ± 8.6
COc1ccc(C(=O)Nc2nnc(-c3cccs3)s2)cc1,0.956 ± 0.85,26.3 ± 5
COc1ccc(/C=C/c2nc3cc([N+](=O)[O-])ccc3s2)cc1O,4.47 ± 0.66,25.5 ± 3.9
O=C1N/C(=C/c2ccc(O)cc2)C(=O)N1c1ccccc1,49 ± 4.5,66.4 ± 15

SMILES,XBP1-RLuc splicing reporter activation (HEK293T-Rex XBP1-RLuc),ERSE-FLuc reporter activation (HEK293T-Rex ERSE-FLuc)
Nc1nc(Nc2ccc(Cl)c(Cl)c2)nc2ccccc12,11.3 ± 0.79,43.5 ± 3.9
COc1ccc(-c2csc(N(CC3CCCO3)C(=O)CCl)n2)cc1 (stereo unspecified),2.74 ± 0.89,25.3 ± 4.3
O=C(Nc1ccc(O)cc1)c1ccc2ccccc2c1,6.41 ± 0.68,28.3 ± 11
CCCCCCOc1ccc(/C(C)=N/NC2=NCCN2)cc1[N+](=O)[O-],15 ± 0.76,31.3 ± 2.8
Nc1ccc2nc(-c3ccc(Br)cc3)[nH]c2c1,12.5 ± 2,36.7 ± 10
CCCNC(=O)c1cc(-c2ccc(F)cc2)on1,4.12 ± 0.34,42 ± 5.5
O=C(Nc1ccc2c(c1)OCCO2)C(=O)Nc1ccccc1Cl,-0.329 ± 3.7,27 ± 5.6
Cc1ccc2nc(/C(C#N)=C/c3ccc(O)c(O)c3)[nH]c2c1,16.5 ± 0.47,38.9 ± 2.7
N#Cc1c(NC(=O)c2cccc(F)c2)sc2c1CCC2,,25.9 ± 3.9
Cc1ccc(O)c(-c2cc(-c3cccs3)[nH]n2)c1,,44.2 ± 7.9
Cc1ccc(C(=O)Nc2sc3c(c2C#N)CCC3)cc1,4.62 ± 0.97,
O=c1[nH]c(/C=C2\C=Nc3ccccc32)c(O)n1-c1ccc(Cl)cc1,43.1 ± 3.6,
CCc1ccc(NC(=O)/C=C/c2ccco2)cc1,4.88 ± 0.83,
Nc1ccc2nc(/C=C/c3ccco3)[nH]c2c1,17.8 ± 0.14,
O=C(CC(=O)Nc1ccc2nc3n(c(=O)c2c1)CCCCC3)NCc1ccco1,22.3 ± 2.9,
Cn1c(-c2cccc(Cl)c2)cnc1NC(=O)c1ccccc1,2.86 ± 0.72,
COc1ccc(NC(=O)/C(Cl)=C\c2ccccc2)cc1,-0.467 ± 2.4,
COc1ccc(CCNC(=O)c2cccc(-c3ccc(N4CCOCC4)nc3)c2)cc1,1.79 ± 0.38,
O=C1N/C(=C\c2ccc(O)cc2)C(O)=C1C=NCc1ccccc1,49.1 ± 2.3,
O=C(Nc1ccc(O)cc1)c1c(O)c2c([nH]c1=O)CCCC2,19 ± 0.94,
O=C(N/N=C/c1ccc2c(c1)OCO2)c1cccc(F)c1,1.67 ± 0.99,
Oc1ccc(-c2cn3ccccc3n2)cc1O,20.8 ± 2,
NC(=O)c1c(NC(=O)/C=C/c2ccccc2)sc2c1CCCCC2,6.12 ± 0.94,
CCC(=O)N(Cc1cc2cc(C)ccc2n2nnnc12)C1CCCC1,4.74 ± 0.41,
COc1ccc2c(Cl)c(C(=O)Nc3ccccc3C(N)=O)sc2c1,4.82 ± 1.1,
COc1ccc(/C=N/NC(=O)c2cccc(F)c2)cc1Br,1.01 ± 0.87,

SMILES,XBP1-RLuc splicing reporter activation (HEK293T-Rex XBP1-RLuc),ERSE-FLuc reporter activation (HEK293T-Rex ERSE-FLuc)
O=C(N/N=C/c1cccc(Cl)c1Cl)c1ccccc1O,6.36 ± 0.63,
CCOc1ccc(NC(=O)c2cccc(F)c2)c([N+](=O)[O-])c1,1.77 ± 2.1,
CCCCNNC(=O)c1ccc(Br)cc1,9.12 ± 0.67,
Cc1ccc(O)c(NC(=O)c2cc(-c3cccs3)on2)c1,22.7 ± 1.2,
Cc1ccc(C(=O)Nc2ccccc2N)cc1,14.1 ± 1.3,
CN(C)c1ccc(C2C(C#N)=C(N)Oc3c2sc2ccccc32)cc1[N+](=O)[O-] (stereo unspecified),9.04 ± 0.83,
Oc1cccc(/C=N/Nc2ccc(Cl)nn2)c1O,19 ± 1.9,
CN(C)c1ccc(-c2nc3ccc(N)cc3[nH]2)cc1,13.4 ± 0.35,
Cc1ccc(O)c(NC(=O)c2cc(-c3ccco3)on2)c1,19 ± 4.5,
N#C/C(=C/c1ccc(O)c(O)c1)c1nc2ccccc2s1,19.7 ± 0.5,
COc1ccc(/C=C2\SC(=O)NC2=Nc2ccc(C)cc2)c(OC)c1,6.33 ± 0.42,
Cn1cccc1/C=C1/SC(=Nc2ccccc2)NC1=O,5.98 ± 0.28,
COc1ccc(-c2nn(-c3ccccc3)cc2/C=C/C(=O)O)cc1[N+](=O)[O-],8.64 ± 1.1,
COc1ccc(-c2cnnc(N/N=C/c3ccc(O)c(O)c3)n2)cc1,24 ± 2.2,
COc1cccc(C(=O)Nc2nc3ccc(C)cc3s2)c1,5.6 ± 0.99,
O=C(N/N=C\c1ccccc1[N+](=O)[O-])c1[nH]nc2c1CCc1ccccc1-2,3.05 ± 1.7,
NN1C(=O)/C(=C/c2ccc(O)c(O)c2)SC1=S,16.7 ± 0.56,
CCOc1cccc(C(=O)Nc2ccc(-c3nc4ccc(C(=O)c5ccccc5)cc4[nH]3)cc2)c1,94 ± 5,
N#C/C(=C\c1ccc(O)c(O)c1)c1nc2ccccc2[nH]1,12.6 ± 0.2,
Nc1c(C(=O)Nc2ccccc2)sc2nc3c(cc12)CCCCC3,12.6 ± 4.7,
CCCNC(=O)c1ccc2nc(-c3ccc4[nH]ccc4c3)sc2c1,-0.994 ± 0.65,
O=[N+]([O-])c1ccccc1NC(=S)N/N=C/c1ccc(O)c(O)c1,8.61 ± 0.81,
Cc1cc(C)nc(/N=C(\N)Nc2ccc(OCc3ccccc3)cc2)n1,78.3 ± 5.3,
